Reference: PubChem BioAssay AID651871 (Sanford-Burnham Center for Chemical Genomics, 2012)
“And” between values parts separate entries of the source, which are not always exact repeats. Identical values can stand only once.

Test system: HL-1
Assay: protection of cardiomyocytes from stress damage, SAR follow-up, cell-based, panel, H9c2 and HL-1, ATP luminescence, set 2 (AID 651871);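 note: cells exposed to stressor for 2 h before ATP readout; reference of the scale not given here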
Details: H9c2/HL-1 cardiomyocytes, 2-deoxyglucose stress, with 2-deoxyglucose; run 7, at 79 µM (top of the series)

| Structure (SMILES) | activity (protection/inhibition) |
| --- | --- |
| COc1ccc2nc(-c3cc(OC)c(OC)c(OC)c3)cc(C(=O)NCC(=O)Nc3ccc(C(C)=O)cc3)c2c1 | 38% |
| CCOC(=O)c1cccc(NC(=O)CNC(=O)c2cc(-c3cc(OC)c(OC)c(OC)c3)nc3ccccc23)c1 | 54.3% |
| COc1ccc2c(c1OC)C(=O)N1c3ccccc3C(=O)N(Cc3cccc(Cl)c3Cl)C21 (stereo not drawn) | 48.9% and 20.1% and -9.92% |
